# PubChem BioAssay (Tox21)
# Results filed as inconclusive are left out. Activity calls are given as the source filed them. Calls follow the shape of the dose curve; as a rule, active = well fitted cell-killing curve with a large enough effect in the repeat runs; inconclusive = weak or mixed curves, or effect the other way; inactive = flat fitted curve, though single readings scatter.
# Experiment: qHTS RealTime-Glo MT Cell Viability Assay in HEK293 cells - 0 hour (AID 1224880); also: top concentration of the series differs between compounds; nearly all actives have a fitted effect of over 45% in size
# Settings: RealTime-Glo luminescence; series mostly up to 76.8 µM; activity change, negative = cytotoxicity: at the top concentration
# Excerpt: U.S. Tox21 Program National Center for Advancing Translational Sciences [NCATS] NIH Chemical Genomics Center [NCGC] U.S. Environmental Protection Agency [EPA] National Institutes of Environmental Health Sciences [NIEHS] National Toxicology Program [NTP] U.S. Food and Drug Administration [FDA] Tox21 Assay Overview: Measure of cell viability is critical in the cell-base assay. Analysis of cell viability is necessary for the characterization of cell responses to cytotoxic drugs and environmental stress. A RealTime-Glo MT Cell Viability Assay to monitor cell viability in real time of continues cell culture during 40 hours of compound treatment was used to screen Tox21 10K library compounds in Hek293 cells. The RealTime-Glo MT Cell Viability Assay is a nonlytic, homogeneous, bioluminescent method to measure cell viability in real time using a simple, plate-based method. The assay involves adding NanoLuc luciferase and a cell-permeant prosubstrate to cells in culture. Viable cells reduce the proprietary prosubstrate to generate a substrate for NanoLuc luciferase. This substrate diffuses from cells into the surrounding culture medium, where it is rapidly used by the NanoLuc Enzyme to produce a luminescent signal. The signal correlates with the number of viable cells, making the assay well suited for cytotoxicity studies.
# Tox21 Assay Protocol Summary: The mixture of Hek293 cell suspension and reagents were dispensed at 600cells/6 ul/well in 1536-well tissue culture treated black solid bottom plates using a Multidrop dispenser. After the assay plates were incubated at a 37 C/5% CO2 incubator for 5 hours, 23 nL of compounds dissolved in DMSO, positive and negative controls was transferred to the assay plate by a pintool work station. The plates were incubated at 37 C for 40 hours. The luminescence intensity were measured at 0h, 8h, 16h, 24h, 32h and 40h time points using ViewLux plate reader during compound treatment.
# % is scaled to controls: 0 for no effect and ±100 for the full control effect.
row,Compound,"activity change, negative = cytotoxicity"
1,C1CCSC1,-11.2% (inactive)
2,Nc1cc([N+](=O)[O-])cc(Cl)c1O,1.46% (inactive)
3,O=C1C=CC(=O)N1c1cccc(N2C(=O)C=CC2=O)c1,-8.41% (inactive)
4,Nc1ccc(F)c([N+](=O)[O-])c1,18.9% (inactive)
5,CCCCCCCCSCc1cc(C)c(O)c(CSCCCCCCCC)c1,-18.9% (inactive)
6,O=C(c1ccccc1)c1ccc(Cl)cc1,-5.32% (inactive)
7,COC(=O)c1ccc([N+](=O)[O-])cc1,-1.38% (inactive)
8,O=[N+]([O-])c1ccc(CO)cc1,1.58% (inactive)
9,c1ccc2occc2c1,10.3% (inactive)
10,CCCCCCCCCCCCCCCCCCNC(=O)OC1CCN(C(=O)OC[C@H](COC(=O)N(Cc2cccc[n+]2CC)C(=O)c2ccccc2OC)OC)CC1,3.82% [at 35.3 µM] (inactive)
11,O=C(Nc1ccccc1)c1cc(Cl)ccc1O,4.71% (inactive)
12,CN1CC[C@H](c2c(O)cc(O)c3c(=O)cc(-c4ccccc4Cl)oc23)[C@H](O)C1,-0.692% [at 35.3 µM] (inactive)
13,CCOC(=O)[C@H](C)O,19.5% (inactive)
14,CC(C)C(=O)C(C)C,7.61% (inactive)
15,O=[N+]([O-])c1ccc(O)c2ncccc12,-14.9% [at 35.3 µM] (inactive)
16,C=C[Si](C)(C)Cl,-5.88% [at 6.97 µM] (inactive)
17,CN(C/C=C/c1ccccc1)Cc1cccc2ccccc12,-1.2% [at 35.3 µM] (inactive)
18,ClC(c1ccccc1)(c1ccccc1)c1ccccc1,-3.11% (inactive)
19,CC1CCC(C(C)(C)O)CC1 (stereo not given),-0.757% (inactive)
20,Nc1ccc(Cl)c([N+](=O)[O-])c1,-0.748% (inactive)

row,Compound,"activity change, negative = cytotoxicity"
1,CC(C)c1ccc2sc3ccccc3c(=O)c2c1,1.08% (inactive)
2,C=CC(=O)O[C@H]1C[C@@H]2CC[C@@]1(C)C2(C)C,8.32% (inactive)
3,COCCC(=O)OC,-3.34% (inactive)
4,CC/C(=C(/c1ccc(O)cc1)c1ccc(OCCN(C)C)cc1)c1ccccc1,10.6% [at 35.3 µM] (inactive)
5,O=C1CCC/C=C\CCCCCCCCCC1,-8.41% (inactive)
6,CCCCNc1ccc(NCCCC)c2c1C(=O)c1ccccc1C2=O,-4.14% [at 15.8 µM] (inactive)
7,CC(Cc1ccc(O)c(O)c1)C(C)Cc1ccc(O)c(O)c1 (stereo not given),-16% (inactive)
8,Clc1ccc2c(Cl)ccnc2c1,8.45% (inactive)
9,CC(C=O)c1ccccc1 (stereo not given),-9.59% (inactive)
10,CCOC(=O)[C@H](O)[C@@H](O)C(=O)OCC,15% (inactive)
11,CCc1cccc(CC)c1,0% (inactive)
12,C=Cc1ccc(O)c(OC)c1,-0.0801% (inactive)
13,COc1cc([C@@H]2c3cc4c(cc3[C@@H](O[C@@H]3O[C@@H]5CO[C@@H](C)O[C@H]5[C@H](O)[C@H]3O)[C@H]3COC(=O)[C@H]23)OCO4)cc(OC)c1O,-5.24% (inactive)
14,CCN(CC)c1ccc2c(c1)Oc1cc(N(CC)CC)ccc1C21OC(=O)c2ccccc21,-20.6% [at 35.3 µM] (inactive)
15,CC(C)=NNC(N)=S,9.38% (inactive)
16,CC(c1cc(C(C)(C)C)cc(C(C)(C)C)c1O)c1cc(C(C)(C)C)cc(C(C)(C)C)c1O,-15.1% (inactive)
17,O=C(CCN1CCC(c2ccccc2)C1)c1ccc2c(c1)OCCO2 (stereo not given),-0.588% [at 35.3 µM] (inactive)
18,CCc1cccc(C)c1N(C(=O)C(=O)O)C(C)COC (stereo not given),2.94% (inactive)
19,CCn1c2ccccc2c2ccccc21,6.67% (inactive)
20,c1ccc(-c2ccc(C(c3ccccc3)n3ccnc3)cc2)cc1 (stereo not given),-27.6% [at 35.3 µM] (inactive)
